Measured values reported in PubChem BioAssay (Tox21).
Several values for one entry are separate records, joined by “and”; a condition that tells them apart may be missing. Equal entries are not always repeated. Results filed as inconclusive are left out. A structure can be active in one record and inactive in another. Activity calls are given as the source filed them. Unless noted, the call rests on the fitted dose curve.

What was measured:
[1] = Nuclear factor erythroid 2-related factor 2/antioxidant responsive element (Nrf2/ARE) small molecule agonists: qHTS cell viability counter screen in human keratinocytes (AID 1919968; active means well fitted curve in the direction sought with a large enough effect in the repeat runs; an effect the other way counts as inactive or inconclusive; further: nearly all actives have a fitted effect of over 55% in size)
How it was run: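 CellTiter-Fluor fluorescence, read 1 h after reagent, gave viability in the same wells as the ARE-luciferase assay. KeratinoSens cells (1,500/well) had 23 h compound exposure at 37 C/5% CO2 following 5 h plating.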

[2] = Nuclear factor erythroid 2-related factor 2/antioxidant responsive element (Nrf2/ARE) small molecule agonists: luciferase reporter gene qHTS assay in human keratinocytes (AID 1919969); further: nearly all actives have a fitted effect of over 35% in size; further: potency means the concentration at half of the fitted maximal effect
[3] = molecular target: Gonadotropin-releasing hormone receptor (Homo sapiens) (UniProt P30968); assay: Human gonadotropin-releasing hormone receptor (GnRHR) small molecule agonists, calcium flux assay in GnRHR-HEK293 cells (AID 1920063); further: nearly all actives have a fitted effect of over 35% in size
How it was run: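 Agonist mode: compounds at 15 concentrations, in triplicate, went onto calcium dye-loaded GnRHR-HEK293 cells. Intracellular calcium was then followed as 480/540 nm fluorescence at 1 s intervals over 3 min.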

[4] = molecular target: KiSS-1 receptor (Homo sapiens) (UniProt Q969F8); assay: Human kisspeptin (KISS1R) small molecule agonists, calcium flux assay in KISS1R-HEK293 cells (AID 1920064; active means well fitted curve in the direction sought with a large enough effect in the repeat runs; an effect the other way counts as inactive or inconclusive)
How it was run: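 Agonist mode: intracellular calcium rise tracked at 1 s intervals over 3 min (480/540 nm) immediately after compound addition to dye-loaded KISS1R-HEK293 stable cells. Each compound tested at 15 concentrations in triplicate.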

[5] = G protein-coupled receptor (GPCR) small molecule agonists, calcium flux assay: HEK293 wild type cell line counter screen (AID 1920065)
How it was run: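 Calcium flux counter screen: compound added in agonist mode at 15 concentrations in triplicate to dye-loaded parental HEK293 cells. Fluorescence (480/540) read kinetically for 3 min; ATP served as positive control.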

[6] = p53 small molecule agonists, cell-based qHTS assay with human liver microsomes (AID 1963577);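 further: p53 response element beta-lactamase reporter cells with liver microsomes plus NADPH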
How it was run: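 16 h, 37 C exposure of p53RE-bla cells to compounds with human liver microsomes and NADPH (0.5 mg/mL final each); detection via LiveBLAzer mixture, 2 h dark at room temperature.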

[7] = p53 small molecule agonists, cell-based qHTS assay with rat liver microsomes (AID 1963578)
How it was run: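 With rat liver microsomes and NADPH present (0.5 mg/mL final each), p53RE-bla cells are treated with compound for 16 h at 37 C. LiveBLAzer detection mixture is then applied for 2 h at room temperature in the dark.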

[8] = p53 small molecule agonists, cell-based qHTS assay with human liver microsomes: qHTS cell viability counter screen (AID 1963579); further: nearly all actives have a fitted effect of over 45% in size; further: potency means the concentration at half of the fitted maximal effect
How it was run: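 In this multiplexed counter screen, the reporter plates were subsequently treated with CellTiter-Glo so that cell viability, reflected by luminescence, could be recorded for p53RE-bla cells dosed 16 h with compounds under microsomal activation (HLM and NADPH).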

[9] = p53 small molecule agonists, cell-based qHTS assay with rat liver microsomes: qHTS cell viability counter screen (AID 1963580); further: nearly all actives have a fitted effect of over 45% in size
How it was run: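 After the beta-lactamase ratio was read, CellTiter-Glo was added to the same wells and luminescence measured at 30 min; cells had been treated 16 h at 37 C with compounds, rat liver microsomes and NADPH (0.5 mg/mL final each).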

[10] = p53 small molecule agonists, cell-based qHTS assay: qHTS cell viability counter screen (AID 1963581); further: nearly all actives have a fitted effect of over 45% in size
How it was run: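 Counter screen read by CellTiter-Glo luminescence (ATP content, 30 min at room temperature), run in the same wells as the beta-lactamase reporter read. HCT-116 p53RE-bla cells saw compounds for 16 h at 37 C.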

[11] = p53 small molecule agonists, cell-based qHTS assay (AID 1963582; active means well fitted activation curve with a large enough effect in the signal ratio in the repeat runs, not every such curve was filed as active; the % refers to the signal ratio)
How it was run: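 Read-out is beta-lactamase FRET fluorescence after 2 h at room temperature with LiveBLAzer B/G substrate. p53 response element-bla cells were treated 16 h at 37 C with compounds in DMSO, added 5 h after seeding.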

[12] = molecular target: 5-hydroxytryptamine receptor 2A (Homo sapiens) (UniProt P28223); assay: 5-hydroxytryptamine receptor 2A (HTR2A) small molecule antagonists, cell-based qHTS assay (AID 1963586); further: nearly all actives have a fitted effect of over 45% in size
How it was run: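 CHO cells stably expressing human HTR2A were plated for 18 h at 37 C, then loaded with calcium dye for 1 h. Compounds were preincubated 5 min at room temperature before DOI (4 nM solution) was added. Kinetic fluorescence was read for 3 min.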

[13] = molecular target: Muscarinic acetylcholine receptor M1 (Homo sapiens) (UniProt P11229); assay: Cholinergic receptor muscarinic 1 (CHRM1) small molecule antagonists, cell-based qHTS assay (AID 1963588); further: nearly all actives have a fitted effect of over 40% in size; further: potency means the concentration at half of the fitted maximal effect
How it was run: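 Compounds were tested at 15 concentrations in three independent runs. Dye-loaded CHRM1-CHO cells were exposed 5 min at room temperature before stimulation by acetylcholine added at 50nM. Intracellular calcium was read kinetically on FDSS for 3 min.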

[14] = cAMP Responsive Elements (CRE) small molecule agonists, cell-based qHTS assay (AID 1963590)
How it was run: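 Agonist mode: compound added to CRE-bla HEK 293T cells (2,000/well, 18 h after plating) for 3 h at 37 C/5% CO2. Reporter activity detected via FRET beta-lactamase substrate, 2 h room-temperature loading.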

[15] = cAMP Responsive Elements (CRE) small molecule antagonists, cell-based qHTS assay (AID 1963591; active means well fitted inhibition curve with a large enough effect in the signal ratio in the repeat runs, not every such curve was filed as active; the % refers to the signal ratio)
How it was run: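 Antagonist mode: compounds are added alongside the adenylyl cyclase activator NKH477 (0.25 uM final) to CRE-bla HEK293T cells for 3 h. LiveBLAzer FRET substrate, 2 h at room temperature, reports bla expression.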

[16] = molecular target: Beta-2 adrenergic receptor (Homo sapiens) (UniProt P07550); assay: Adrenergic beta2 receptor (ADRB2) small molecule antagonists, cell-based qHTS assay (AID 1963592); further: nearly all actives have a fitted effect of over 50% in size; further: potency means the concentration at half of the fitted maximal effect
How it was run: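 Assay format: CHO-ADRB2 cells, 18-20hr seeding at 37C/5% CO2, then compound plus 1nM isoproterenol agonist mix for 0.5hr RT. Homogeneous time-resolved fluorescence cAMP detection after 1hr, expressed as 665/615 nm ratio.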

[17] = molecular target: D(2) dopamine receptor (Homo sapiens) (UniProt P14416); assay: Dopamine D2 receptor (DRD2) small molecule antagonists, cell-based qHTS assay (AID 1963595; active means well fitted inhibition curve with a large enough effect in the signal ratio in the repeat runs, with a control signal flat; the % refers to the signal ratio)
How it was run: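 Readout: HTRF cAMP, cAMP-d2 competing with cellular cAMP for anti-cAMP cryptate, read after 1 h. Cells: DRD2-HEK293. Conditions: 0.1 mM Ro20-1724, 12 nM quinpirole, 200 nM NKH477, 30 min RT.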

[18] = molecular target: Muscarinic acetylcholine receptor M1 (Homo sapiens) (UniProt P11229); assay: Cholinergic receptor muscarinic 1 (CHRM1) small molecule agonists, cell-based qHTS assay (AID 1963589); further: nearly all actives have a fitted effect of over 35% in size
How it was run: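 Agonist-mode calcium-flux screen: compounds at 15 concentrations, three independent runs, were pin-transferred onto dye-loaded human CHRM1-CHO cells. Fluorescence was then recorded kinetically every second over minutes.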

[19] = molecular target: Beta-2 adrenergic receptor (Homo sapiens) (UniProt P07550); assay: Adrenergic beta2 receptor (ADRB2) small molecule agonists, cell-based qHTS assay (AID 1963593);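 further: CHO cells stably overexpressing human ADRB2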
How it was run: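 CHO cells stably over-expressing ADRB2 were plated overnight at 37C, then dosed with compounds plus a stimulation mix containing 100uM IBMX and 25uM Ro-20-1724 for 0.5hr at room temperature. cAMP was measured by HTRF competition, 1hr.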

[20] = molecular target: D(2) dopamine receptor (Homo sapiens) (UniProt P14416); assay: Dopamine D2 receptor (DRD2) small molecule agonists, cell-based qHTS assay (AID 1963594); further: nearly all actives have a fitted effect of over 35% in size
How it was run: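 HEK293 cells stably expressing human DRD2, pre-treated with PDE inhibitor Ro20-1724 (0.1 mM final) and compound 10 min at room temperature, then stimulated with NKH477 (200nM […]) for 30 min. cAMP read by HTRF (665/620 nm).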

Measured: Potency

Chain of Muscarinic acetylcholine receptor M1 (Homo sapiens) (P11229 whole entry, looked up): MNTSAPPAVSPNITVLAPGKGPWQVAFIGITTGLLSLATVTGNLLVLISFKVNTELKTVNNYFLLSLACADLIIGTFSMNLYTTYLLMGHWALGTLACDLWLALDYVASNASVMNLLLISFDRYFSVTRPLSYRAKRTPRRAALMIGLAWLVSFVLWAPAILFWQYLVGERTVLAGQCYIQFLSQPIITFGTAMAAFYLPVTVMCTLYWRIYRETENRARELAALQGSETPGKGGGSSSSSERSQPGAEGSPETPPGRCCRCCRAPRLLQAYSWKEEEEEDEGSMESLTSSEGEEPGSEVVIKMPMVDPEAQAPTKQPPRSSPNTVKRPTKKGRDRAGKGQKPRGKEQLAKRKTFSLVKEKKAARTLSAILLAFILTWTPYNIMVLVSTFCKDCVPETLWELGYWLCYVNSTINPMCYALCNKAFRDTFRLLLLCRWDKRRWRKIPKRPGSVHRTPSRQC
Chain of KiSS-1 receptor (Homo sapiens) (Q969F8 whole entry, looked up): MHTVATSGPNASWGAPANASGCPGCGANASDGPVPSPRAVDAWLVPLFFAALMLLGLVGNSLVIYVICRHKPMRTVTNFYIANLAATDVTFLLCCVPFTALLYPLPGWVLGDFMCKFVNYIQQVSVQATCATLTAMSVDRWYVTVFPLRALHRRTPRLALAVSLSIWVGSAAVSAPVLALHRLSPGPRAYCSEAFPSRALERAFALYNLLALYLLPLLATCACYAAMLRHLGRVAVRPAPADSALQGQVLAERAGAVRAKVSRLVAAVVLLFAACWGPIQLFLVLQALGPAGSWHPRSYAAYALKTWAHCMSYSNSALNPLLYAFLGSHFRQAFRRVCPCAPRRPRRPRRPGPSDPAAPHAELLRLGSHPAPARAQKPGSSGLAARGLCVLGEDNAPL
Chain of Beta-2 adrenergic receptor (Homo sapiens) (P07550 whole entry, looked up): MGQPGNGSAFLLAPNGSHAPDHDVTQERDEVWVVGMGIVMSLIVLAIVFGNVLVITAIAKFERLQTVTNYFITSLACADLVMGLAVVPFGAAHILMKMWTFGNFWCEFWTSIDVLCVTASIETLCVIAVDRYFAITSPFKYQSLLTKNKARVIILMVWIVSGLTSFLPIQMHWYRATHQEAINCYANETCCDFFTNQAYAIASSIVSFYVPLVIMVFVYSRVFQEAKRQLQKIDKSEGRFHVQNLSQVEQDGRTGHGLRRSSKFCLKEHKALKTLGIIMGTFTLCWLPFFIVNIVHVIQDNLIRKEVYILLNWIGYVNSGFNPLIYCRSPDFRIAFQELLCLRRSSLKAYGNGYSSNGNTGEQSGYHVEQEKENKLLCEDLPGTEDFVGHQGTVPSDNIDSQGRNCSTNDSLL
Chain of 5-hydroxytryptamine receptor 2A (Homo sapiens) (P28223 whole entry, looked up): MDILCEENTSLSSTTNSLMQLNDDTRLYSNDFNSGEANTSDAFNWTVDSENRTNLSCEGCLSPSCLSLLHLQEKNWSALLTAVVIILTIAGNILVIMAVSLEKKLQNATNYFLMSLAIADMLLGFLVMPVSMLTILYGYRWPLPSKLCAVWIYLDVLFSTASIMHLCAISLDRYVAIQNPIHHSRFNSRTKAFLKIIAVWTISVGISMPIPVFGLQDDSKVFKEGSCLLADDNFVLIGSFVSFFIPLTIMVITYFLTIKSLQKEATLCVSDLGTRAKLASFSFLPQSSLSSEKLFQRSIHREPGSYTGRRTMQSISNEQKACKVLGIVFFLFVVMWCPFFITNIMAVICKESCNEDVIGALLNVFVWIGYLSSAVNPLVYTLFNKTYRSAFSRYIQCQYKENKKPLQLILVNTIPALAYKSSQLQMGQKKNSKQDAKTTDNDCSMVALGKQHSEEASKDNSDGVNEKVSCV
Chain of Gonadotropin-releasing hormone receptor (Homo sapiens) (P30968 whole entry, looked up): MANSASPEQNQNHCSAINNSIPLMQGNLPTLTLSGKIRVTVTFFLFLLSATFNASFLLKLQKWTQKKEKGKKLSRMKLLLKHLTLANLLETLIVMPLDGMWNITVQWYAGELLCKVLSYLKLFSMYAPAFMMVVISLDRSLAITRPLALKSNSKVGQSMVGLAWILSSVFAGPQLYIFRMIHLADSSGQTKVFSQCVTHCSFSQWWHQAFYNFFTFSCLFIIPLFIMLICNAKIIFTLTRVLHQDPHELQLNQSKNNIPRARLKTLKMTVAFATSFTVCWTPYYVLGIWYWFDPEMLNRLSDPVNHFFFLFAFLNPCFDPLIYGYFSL
Chain of D(2) dopamine receptor (Homo sapiens) (P14416 whole entry, looked up): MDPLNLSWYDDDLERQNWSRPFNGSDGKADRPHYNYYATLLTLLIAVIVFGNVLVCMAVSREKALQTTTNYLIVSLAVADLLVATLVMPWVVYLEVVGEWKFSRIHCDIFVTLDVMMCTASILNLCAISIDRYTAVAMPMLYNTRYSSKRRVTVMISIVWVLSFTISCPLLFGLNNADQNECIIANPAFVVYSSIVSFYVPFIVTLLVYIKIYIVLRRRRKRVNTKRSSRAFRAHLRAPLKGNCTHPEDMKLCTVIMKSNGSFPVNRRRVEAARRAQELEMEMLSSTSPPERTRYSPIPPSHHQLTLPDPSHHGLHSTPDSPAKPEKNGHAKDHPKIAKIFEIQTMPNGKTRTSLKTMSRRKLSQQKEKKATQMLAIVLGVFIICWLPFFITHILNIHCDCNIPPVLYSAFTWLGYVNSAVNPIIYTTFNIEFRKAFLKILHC

O=c1cc[nH]c(=S)[nH]1
inactive and 793 nM (active): [8]
not listed: [18] | [19] | [20]
inactive: all other assays above

CN(C)C
not listed: [13]
inactive: all other assays above

CCCCCCCC(=O)O
not listed: [15] | [19]
inactive: all other assays above

CCCCCCCCOc1ccc(C(=O)c2ccccc2)c(O)c1
not listed: [18]
inactive: all other assays above

CC1=C(C)S(=O)(=O)CCS1(=O)=O
active: [2] 6.73 µM and 8.63 µM
inactive and 13.7 µM (active): [16]
not listed: [15] | [17] | [18] | [19]
inactive: all other assays above

OCC(O)CS (stereo not given)
not listed: [13]
inactive: all other assays above

N[C@@H](Cc1cc(I)c(Oc2cc(I)c(O)c(I)c2)c(I)c1)C(=O)O
not listed: [18]
inactive: all other assays above

C=C(C)CNCC
not listed: [18]
inactive: all other assays above

O=c1[nH]c(=O)n([C@H]2C[C@H](O)[C@@H](CO)O2)cc1Br
not listed: [14]
inactive: all other assays above

CCCCCCCCCCCCCCCO
54.9 µM (active) and inactive: [2]
not listed: [15] | [19]
inactive: all other assays above

Cc1cccc2n[nH]nc12
not listed: [15]
inactive: all other assays above

O=C(Cl)c1cccc(C(=O)Cl)c1
not listed: [14] | [15] | [18] | [19]
inactive: all other assays above

Cc1ccc(C)c(O)c1
not listed: [14] | [15] | [20]
inactive: all other assays above

CC1(C)CC(N=C=O)CC(C)(CN=C=O)C1 (stereo not given)
active: [13] 17 µM
not listed: [15] | [20]
inactive: all other assays above

CC(=O)OC[C@H]1O[C@@](COC(C)=O)(O[C@H]2O[C@H](COC(C)=O)[C@@H](OC(C)=O)[C@H](OC(C)=O)[C@H]2OC(C)=O)[C@@H](OC(C)=O)[C@@H]1OC(C)=O
not listed: [15] | [16] | [18] | [19]
inactive: all other assays above

CCCCCNCCCCC
not listed: [14]
inactive: all other assays above

CC(C)(CO)CO
not listed: [15] | [19]
inactive: all other assays above

O=CCc1ccccc1
not listed: [13]
inactive: all other assays above

CC[Si](OC(C)=O)(OC(C)=O)OC(C)=O
not listed: [14]
inactive: all other assays above

Cc1cc(C(C)(C)C)c(O)c(C(C)(C)C)c1
active: [2] 24.4 µM and 48.6 µM
not listed: [18] | [19]
inactive: all other assays above

NCCOCCO
not listed: [14] | [15] | [18]
inactive: all other assays above

O=C(O)CN(CC(=O)O)CC(=O)O
not listed: [14] | [15]
inactive: all other assays above

CCO[Si](CCCN)(OCC)OCC
not listed: [18]
inactive: all other assays above

CC/C(C)=N/O
not listed: [15]
inactive: all other assays above

O=C(O)Cn1c(=O)n(Cc2ccc(Br)cc2F)c(=O)c2ccc(Cl)cc21
not listed: [13]
inactive: all other assays above

Oc1ccc2ccccc2c1N=Nc1ccccc1
472 nM (active) and inactive: [13]
active: [2] 30.6 µM and 21.7 µM
not listed: [15] | [19]
inactive: all other assays above

Cc1ccc(C)c(C)c1
not listed: [15] | [19]
inactive: all other assays above

NC(=S)NNC(N)=S
not listed: [15]
inactive: all other assays above

CC/C=C(\C(=O)N[C@@H]1C(=O)N2C(C(=O)OCOC(=O)C(C)(C)C)=C(COC(N)=O)CS[C@H]12)c1csc(N)n1
inactive and 29.8 µM (active): [2]
not listed: [15] | [18]
inactive: all other assays above

C1COCCN1
not listed: [14]
inactive: all other assays above

CC(=O)Nc1ccc(C(=O)O)cc1
not listed: [18]
inactive: all other assays above
